# PubChem BioAssay (NCI)
# Where “and” joins values, the source holds several entries; their conditions need not be identical. Equal entries are not always repeated. Compounds without any hit were thinned out: in the full panel of roughly 79,000, 15% have a hit. Values without a mark were called inactive. Calls of active or inactive are those of the source. No stated cut-off is given here; in the data, active means growth inhibition above about 70%; inactive means the rest.
# What was measured:
# [1] = NCI Yeast Anticancer Drug Screen. Data for the rad50 strain (AID 155);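 further: 0% = growth of vehicle-only cultures of the same strain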; settings: S. cerevisiae rad50 strain growth inhibition; at 50.0 µM; active compounds read high
# Summary of the method: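 Vehicle-treated cultures provide the reference for the growth inhibition reported for compound-exposed, repair-deficient yeast.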
# [2] = NCI Yeast Anticancer Drug Screen. Data for the mec2-1 strain (AID 157); settings: S. cerevisiae mec2-1 strain, at 50.0 µM, active compounds read high
# Summary of the method: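 Vehicle-treated cultures served as reference for growth inhibition of compound-exposed mec2-1 yeast.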
# [3] = NCI Yeast Anticancer Drug Screen. Data for the sgs1 mgt1 strain (AID 161);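 further: 0% = growth of cultures given vehicle only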; settings: S. cerevisiae sgs1 mgt1 strain, at 50.0 µM, active compounds read high
# Summary of the method: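 Inhibition of yeast growth, normalised to vehicle-treated controls, is reported for a strain bearing genetic alterations in DNA damage repair.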
# [4] = NCI Yeast Anticancer Drug Screen. Data for the cln2 rad14 strain (AID 165);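 further: 0% = growth equal to vehicle treated cultures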; settings: S. cerevisiae cln2 rad14 strain, at 50.0 µM, active compounds read high
# Summary of the method: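 Each compound was tested on cln2 rad14 yeast. Inhibition of growth was calculated against vehicle-exposed controls.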
# [5] = NCI Yeast Anticancer Drug Screen. Data for the bub3 strain (AID 167); settings: S. cerevisiae bub3 mutant strain, at 50.0 µM, active compounds read high
# Summary of the method: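 Mutant yeast screening strain plus compound; vehicle-treated cultures serve as the 0% inhibition reference.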
# [6] = NCI Yeast Anticancer Drug Screen. Data for the mlh1 rad18 strain (AID 175); settings: S. cerevisiae mlh1 rad18 strain growth inhibition; at 50.0 µM; active compounds read high
# Summary of the method: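 Vehicle-treated cultures served as the reference for growth inhibition in a yeast strain carrying DNA damage repair alterations exposed to each compound.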
SMILES,growth inhibition [1],growth inhibition [2],growth inhibition [3],growth inhibition [4],growth inhibition [5],growth inhibition [6]
CCOP(=O)(OCC)/C(C#N)=C/c1ccoc1,-36%,-5.8%,-58.2%,-15.2%,-29.9%,-51%
CP1(=S)CC[C@H]2C3=C(CC[C@@H]21)CC(=O)CC3 (stereo partly specified),14.4%,14.6%,11.3%,52.9%,2.9%,16.9%
CC(=O)Nc1nc(CCl)cs1,11.8%,-1.1%,13.6%,5.55%,27.3%,9.6%
CCN(CC)C1C=CCCC1 (stereo unspecified),-18.1%,-8.05%,-20.1%,0.75%,-11.7%,-7.3%
O=C(Cc1ccccc1)OC1CCCC1,14.6%,-4.6%,-7.15%,-39%,-3.3%,19%
O=C(O)C(=O)O.[Ti].[c-]1[c-][c-][cH-][c-]1.[c-]1[c-][c-][cH-][c-]1,23.9%,14.9%,29.6%,-54.7%,24%,29.7%
NC(N)=Nc1c(N)ncnc1N,-4.9%,6.2%,4.4%,-2.65%,-0.8%,-4.45%
CC([NH-])C[NH-].[NH2-].[NH2-].[Pt+4] (stereo unspecified),17.1%,-5.65%,-10.3%,-6.25%,5.8%,-12.3%
CCOC(=O)/C(=C\c1ccc(C(F)(F)F)cc1)[Se]c1ccccc1,26.6%,-34.1%,9.35%,13.8%,-2.5%,-0.3%
CN(C)CCC(O)c1c[nH]c2ccccc12 (stereo unspecified),6%,1%,-4.1%,-5.15%,1.15%,1.15%
CCC(CO)N=Cc1ccccc1O.CCC(CO)N=Cc1ccccc1O.[Ni] (stereo unspecified),40%,1.3%,31.9%,-44.1%,8.7%,25.5%
CCCCOC(=O)C(O)CF (stereo unspecified),-25.2%,-10.1%,-0.25%,1.6%,1.05%,-29.6%
[Cl][Tl],-4.7%,5.2%,9.5%,-11.3%,-41%,-37.5%
COc1cc2c(c(OC)c1OC)-c1ccc(O)c(=O)cc1[C@@H](NC(C)=O)CC2,24% and 43.6%,1.95% and 34.6%,54.9%,35.5%,62.5%,22.9% and -13.1%
CCCCCCOC(=O)C(N)Cc1ccc(OC)c(N(CCCl)CCCl)c1 (stereo unspecified),6.5%,3.65%,-3.55%,5.7%,-1.6%,-2.7%
OCC(S)CS.[Sb] (stereo unspecified),21.1%,19.1%,29.8%,41%,44%,42%
N#CS.[Cr+3].[NH-]CC[NH-].[NH-]CC[NH-].[NH-]CC[NH-],14.8%,-0.5%,10.2%,12.8%,-2.75%,5.05%
[Cl][Sn]([Cl])([c]1ccccc1)[c]1ccccc1.c1ccncc1,96.8% (active),98.8% (active),98.8% (active),97.5% (active),98.1% (active),97.7% (active)
Cc1cc(Cc2cc(C)c(NC(=O)C(=O)C3C(=O)NC(=S)NC3=O)c(C(C)C)c2)cc(C(C)C)c1NC(=O)C(=O)C1C(=O)NC(=S)NC1=O,-20.6%,-8%,-18.9%,21.6%,8.55%,-11.7%
CCC1(CC)C(=O)NC(=O)N(C)C1=O,33.4%,10.2%,31.5%,28.8%,8.25%,24.7%
O=C1CC2(CCNCC2)C(=O)N1N1CCOCC1,19.6%,-0.15%,5.4%,7.55%,2.6%,6%

SMILES,growth inhibition [1],growth inhibition [2],growth inhibition [3],growth inhibition [4],growth inhibition [5],growth inhibition [6]
O=C1NC(=S)NC(=O)C1=Cc1cccc2cc3ccccc3cc12,97.7% (active),98.8% (active),98.5% (active),93.3% (active),98.1% (active),97% (active)
CCN(CCCl)c1cc(C(N)=O)c([N+](=O)[O-])cc1[N+](=O)[O-],-1.25%,-8.7%,9%,3.8%,5.25%,-19.6%
CCOC(=O)C1C2(C)NC(=O)C1(Cc1ccccc1)c1ccc(O)cc1O2 (stereo unspecified),4.05%,3.1%,-13.1%,0.05%,2.5%,-1.05%
CC12CC(=O)C3C(CCC4CC=CCC43C)C1CCC2=O (stereo unspecified),22.1%,-12.5%,28.1%,5.8%,10%,24.5%
CC[C@@H]1C[C@H]2CC3c4[nH]c5ccccc5c4CCN(C2)C31,45.9%,30.2%,61.3%,37%,47.2%,65.8%
COc1cccc(NC2=NCCO2)c1,-17.1%,-1.2%,-5.95%,3.8%,-2.2%,-12.2%
O=C(O)Cc1ccc([N+](=O)[O-])cc1[N+](=O)[O-],3.55%,-13.6%,-7.25%,-27.2%,0.05%,-2.6%
C1CN(P(N2CCOCC2)N2CCOCC2)CCO1,-17.6%,-70.3%,-9.25%,18.1%,-10.4%,-28.4%
CC(O)CN(CCN(CC(C)O)CC(C)O)CC(C)O.O=[N+]([O-])O.[Cu+2] (stereo unspecified),6.05%,-54%,-27.2%,-35.6%,-29.6%,5.15%
NC(=O)c1ccc(NN=O)nc1,-10.4%,0.9%,1.1%,-9.85%,-2.85%,-2.5%
CCCCC(=O)O.[Ni],-11.2%,-2.65%,-9.7%,-32%,-30.9%,-14.1%
c1ccc2c(c1)Nc1ccccc1S2,41%,10.1%,17.9%,28.4%,28.5%,34.2%
CN1C(=O)C(C)(C2=CCCCC2)C(=O)NC1=S (stereo unspecified),1.55%,1.65%,11.8%,-17.4%,-1.9%,11.9%
CN(C)P(=O)(N(C)C)N1CCCCCC1,-8.2%,-21.6%,0%,-18.4%,3.4%,-10.6%
O=C(O)CC1OCC=C2CN3CCC45c6ccccc6NC4C1C2CC35 (stereo unspecified),-30.8% and 9.3%,-15.9% and -13.8%,-31.9%,19.6%,-57.6%,-15.2% and 18.8%
CC(C)N(C(=O)SCC(Cl)=C(Cl)Cl)C(C)C,-2.95%,-15.8%,-0.35%,-3.05%,-12.3%,30%
O=C(Cc1ccccc1)OCc1ccco1,6.9%,-23.9%,-30%,-41.5%,13.4%,-4.7%
CC[As](=O)(O)c1ccc(I)cc1,3.6%,-8.4%,-1.95%,-11.8%,12.8%,5.95%
C[N+](CCCl)(CCCl)Cc1cc([N+](=O)[O-])cc([N+](=O)[O-])c1,-6.05%,-3.05%,8.9%,-8.6%,-1.25%,5.95%
NC(CCCc1ccc(N(CCCl)CCCl)cc1)C(=O)O (stereo unspecified),-1.55%,-3.45%,8.75%,-52.7%,-6.15%,-8.3%
